VDR inh = blocks the human vitamin D receptor; 0.93% of 400,000 active; Potency, µM, usual class: inhibitors; P11473; VDR-SRC2-3 peptide fluorescence polarization, 2 h; AID 504847
Target sequence (P11473 whole entry, looked up): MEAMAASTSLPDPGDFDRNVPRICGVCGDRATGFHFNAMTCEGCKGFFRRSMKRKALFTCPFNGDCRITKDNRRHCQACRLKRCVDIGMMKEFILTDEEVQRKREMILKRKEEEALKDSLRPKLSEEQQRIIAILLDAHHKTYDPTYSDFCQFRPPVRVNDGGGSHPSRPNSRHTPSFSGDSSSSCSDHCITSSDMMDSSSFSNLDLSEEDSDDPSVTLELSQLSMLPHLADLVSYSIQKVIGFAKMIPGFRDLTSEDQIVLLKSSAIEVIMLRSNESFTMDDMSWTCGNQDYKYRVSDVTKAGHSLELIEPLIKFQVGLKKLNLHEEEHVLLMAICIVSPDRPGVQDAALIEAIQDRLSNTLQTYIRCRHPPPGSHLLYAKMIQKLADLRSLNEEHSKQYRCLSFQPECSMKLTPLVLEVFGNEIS
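Fluorescence polarization assay of small-molecule disruption of VDR binding to coregulator peptide SRC2-3. Compounds and controls pin-transferred, then read after 2 h incubation at ambient room temperature.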
Sfp inh = inhibitors of Bacillus subtilis Sfp phosphopantetheinyl transferase; Potency, µM, hits mostly inhibitors; 3.5% of 310,000 active; Biochemical Sfp PPTase activity, qHTS; Q9F4F7;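 also: the enzyme is Sfp with the accession as filed and its product quenches rhodamine fluorescence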
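Step 1, compound plus 15 nM Sfp-PPTase, 15 min, room temperature. Step 2, add rhodamine-CoA (5 uM) and BHQ-2-YbbR (12.5 uM). Step 3, read 525/598 nm fluorescence at 0 and 30 min.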
PLK1 PBD inh = inhibitors of human PLK1 polo-box domain binding; 2.8% of 360,000 active; Potency, µM, most hits filed as inhibitors; P53350; Plk1 PBD binding of FITC phosphopeptide, fluorescence polarization; also: series mostly up to about 57 µM; nearly all actives have a fitted effect of over 65% in size
TrxR1 inh = rat TrxR1 inhibition; O89049; AID 588453; recombinant rTrxR1, NADPH fluorescence consumption, selenite substrate; 1% of 390,000 active; Potency, µM (doses to about 114 µM), most hits filed as inhibitors; also: nearly all actives have a fitted effect of over 65% in size
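Rat TrxR1 (90 nM in the dispensed reagent) was pre-reduced with 400 uM NADPH for 5 min at room temperature, then incubated with compound for 15 min. After 400 uM selenite was added, NADPH fluorescence (Ex 340/Em 450 nm) was followed for 8 min.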
TrxR1 substrate = rat thioredoxin reductase 1 substrate activity; AID 588456; purified TrxR1 substrate turnover, NADPH consumption readout; 0.01% of 390,000 active; Potency, µM (series often up to 114 µM); also: nearly all actives have a fitted effect of over 50% in size
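Rat TrxR1, dispensed at 90 nM, was prereduced with 400 uM NADPH (final) for 5 min at ~22 deg C, then incubated with compound 15 min before 400 uM selenite. A first-read NADPH fluorescence drop versus no-compound background flagged substrates.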
mIDH1 inhibitor = human IDH1 R132H inhibition | Potency, µM (titrated, usually from 76.6 µM), most hits filed as inhibitors | 0.093% of 390,000 active | IDH1-R132H enzyme, NADPH consumption, diaphorase/resazurin fluorescence | O75874; also: nearly all actives have a fitted effect of over 65% in size
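IDH1-R132H (0.5 ug/mL) preincubated 30 min with compound, then NADPH (0.016 mM) and alpha-KG (2 mM) added; 80 min at RT, pH 7.5. Remaining NADPH coupled via diaphorase/resazurin to fluorescence (540/590 nm); concentration-response curves normalized to no-enzyme control.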
Large screens that a line does not name were inactive; ! = not active in a repeat. Hits are enriched below; roughly 5.2% of the tested compounds scored in any of these assays. Calls follow the shape of the dose curve; as a rule, active = well fitted curve in the direction sought with a large enough effect; inconclusive = small, poorly fitted or top-dose-only effect, or another doubt; inactive = no such curve, though single readings can be large; an effect the other way counts as inactive or inconclusive.

CC1(C)CC(=O)C=C(c2ccc(-c3cnc4ccccc4c3)cc2)C1=O	none (no result: VDR inh, Sfp inh, TrxR1 inh, TrxR1 substrate)
COc1ccc(CCNC(=O)CN(c2cc(C(F)(F)F)ccc2Cl)S(C)(=O)=O)cc1	none (no result: Sfp inh, PLK1 PBD inh)
C#CCNC(=O)C(C)c1ncc(C(F)(F)F)cc1Cl (stereo not drawn)	VDR inh inconclusive, PLK1 PBD inh 6.7µM
NC(=O)Cc1nc2scc(-c3ccccc3)c2c(=O)[nH]1	Sfp inh 79µM, PLK1 PBD inh inconclusive
Cc1ccccc1NC(=S)N(Cc1ccco1)C(C)c1ccccn1 (stereo not drawn)	Sfp inh 79µM
COc1ccc2[nH]cc(CCNc3ccnc(-c4ccccc4C(F)(F)F)n3)c2c1	none (no result: PLK1 PBD inh, TrxR1 inh, TrxR1 substrate, mIDH1 inhibitor)
COc1ccccc1N1CCN(/N=C/c2cc(OC)c(O)c(OC)c2)CC1	Sfp inh 39.8µM
O=[N+]([O-])c1ccccc1S(=O)(=O)N1CCCCC1	PLK1 PBD inh 27µM
Cc1sc2nc(CN3CCCC3)nc(N3CCN(S(=O)(=O)c4cccs4)CC3)c2c1C	none
O=S(=O)(O)c1cc(O)c2c(N=Nc3ccc(Nc4ccccc4)c4c(S(=O)(=O)O)cccc34)cc(S(=O)(=O)O)cc2c1	VDR inh 40µM (no result: PLK1 PBD inh, TrxR1 inh, TrxR1 substrate, mIDH1 inhibitor)
CCCSS/C(CCO)=C(/C)N(C=O)Cc1cnc(C)nc1N	VDR inh 25.1µM, Sfp inh 56.2µM (no result: PLK1 PBD inh, TrxR1 inh, TrxR1 substrate, mIDH1 inhibitor)
COc1ccc(-c2ccc([C@H]3[C@H]4C=CC[C@@H](C)[C@@H]4C(=O)N3Cc3ccccc3)c(F)c2)cc1OC	Sfp inh 22µM
O=[N+]([O-])c1ccc(CNC2CCCc3ccccc32)cc1 (stereo not drawn)	Sfp inh 63µM
Cc1[nH]n(-c2ccccc2)c(=S)c1C=Nc1ccc([N+](=O)[O-])cc1	VDR inh 39.8µM, Sfp inh 6.31µM, PLK1 PBD inh 2.67µM, TrxR1 inh inconclusive
COc1ccc(-c2cc(C(F)(F)F)nc(S(=O)(=O)CCCC(=O)Nc3cccnc3Cl)n2)cc1OC	none
Cc1ncc(C[n+]2csc(CCO)c2C)c(N)n1	none
N#Cc1c(NC(=O)CSc2nc(-c3ccco3)cc(C(F)(F)F)n2)sc2c1CCCC2	PLK1 PBD inh 21.2µM
Cc1ccccc1C(=O)Nc1sc(C)c(C)c1C(=O)c1ccccc1	VDR inh inconclusive, Sfp inh 32µM, PLK1 PBD inh 21µM
CC(/C=N/NC(=O)Cn1cnc2c1c(=O)n(C)c(=O)n2C)=C\c1ccco1	Sfp inh 40µM
CCCCCc1cc(=O)oc2c(C(CCN3CCCCC3)c3ccc(OC)cc3)c(OC)cc(OC)c12 (stereo not drawn)	VDR inh inconclusive, Sfp inh inconclusive
COC(=O)[C@@]1(Cc2ccccc2)[C@@H]2[C@@H](CC(=O)[C@H]2CC(=O)C(=O)N(C)C)CN1C(=O)c1ccccc1	none (no result: VDR inh, PLK1 PBD inh, TrxR1 inh, TrxR1 substrate, mIDH1 inhibitor)
CS/C(=C\[N+](=O)[O-])Nc1ccccc1	TrxR1 inh 1.3µM
COC1=CC(=O)OC(c2ccccc2)C1 (stereo not drawn)	none (no result: VDR inh, Sfp inh, TrxR1 inh, TrxR1 substrate, mIDH1 inhibitor)
O=C(CSc1ccc(Cl)cc1)NCc1ccco1	Sfp inh 89.1µM
CCOC(=O)c1c(C)[nH]c(C2=NNC(=Nc3ccc(OCC)cc3)SC2)c1C	VDR inh inconclusive, Sfp inh 79µM, TrxR1 inh inconclusive
Cc1ncc(CO)c2c1Oc1nc(-c3ccccc3)nc(SCC(=O)N(C)c3ccccc3)c1C2	none (no result: VDR inh, PLK1 PBD inh, TrxR1 inh, TrxR1 substrate, mIDH1 inhibitor)
COc1ccc(CNC(=O)C(C)n2nc(C)c3c(C)n(-c4ccc(C)cc4)nc3c2=O)cc1 (stereo not drawn)	VDR inh inconclusive, PLK1 PBD inh 21µM
CC(Sc1ccsc1[N+](=O)[O-])C(=O)NCc1ccco1 (stereo not drawn)	Sfp inh 50µM, TrxR1 inh 20µM
CC#CCN1c2ccccc2[C@]23C[C@@H](C(=O)OC)N(S(=O)(=O)c4ccc5c(c4)OCCN5C)C2=NC(C(=O)OC)=C(C(=O)OC)[C@H]13	none (no result: VDR inh, PLK1 PBD inh, TrxR1 inh, TrxR1 substrate, mIDH1 inhibitor)
COc1ccc(-c2c(=O)n(OCc3ccccn3)c3ccccc3[n+]2[O-])cc1OC	none
CCN(CC)C(=O)C1=C(C)N(CCC2=CCCCC2)C(=O)C(CC(=O)NC2CCCC2)C1 (stereo not drawn)	none (no result: VDR inh, Sfp inh, TrxR1 inh, TrxR1 substrate)
CC(C)(C)c1ccc(C(O)c2ncc(-c3ccccc3F)[nH]2)cc1 (stereo not drawn)	none (no result: VDR inh, Sfp inh, TrxR1 inh, TrxR1 substrate, mIDH1 inhibitor)
CN(C)c1nc(N)c(C#N)c(C#N)c1C#N	PLK1 PBD inh 27µM (no result: Sfp inh)
COc1cccc(CNC(=O)c2ccc(-n3c(C)cc4c3CCC(C)C4)cc2)c1 (stereo not drawn)	TrxR1 inh inconclusive (no result: Sfp inh, PLK1 PBD inh)
CCN(CC)S(=O)(=O)c1ccc(/C(O)=C(\C#N)c2nc3ccccc3n2C)cc1	TrxR1 inh inconclusive
COc1ccccc1C1=Nn2c(nnc2-c2ccccc2C)SC1	none (no result: VDR inh, PLK1 PBD inh, TrxR1 inh, TrxR1 substrate, mIDH1 inhibitor)
COc1cccc(NC(=O)CCNS(=O)(=O)c2ccc3c(c2)CCCC(=O)N3)c1	none (no result: Sfp inh, PLK1 PBD inh)
O=c1[nH]c(C2CCN(S(=O)(=O)c3ccccc3)CC2)nc2c1nnn2Cc1ccccc1	PLK1 PBD inh 24µM

From PubChem BioAssay
